Values without a mark were called inactive.

Results on nine compounds are retold here after the supplement of paper PMC11732987, “Enantioselective OTUD7B fragment discovery through chemoproteomics screening and high-throughput optimisation” (Communications Chemistry, 2025).

Common to all, as to assay: log2 ratio of Biotin-Ahx-Ub-VS probe labelling (fragment/DMSO); higher = less target engagement (more negative = stronger competition), active = hit call of the paper (q ≤ 0.05, log2 ratio ≤ -1)
Common to all, as to conditions: compound concentration: 200 uM; treatment time: 3 h

Assay [1] has as its target UniProt O00507. The procedure, abridged: (§1)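 Values give the average log2 ratio of fragment to vehicle, assessed by unpaired t-test on global-median-normalised Spectronaut label-free quantities. Proteins needed ≥2 unique peptides. HEK293T lysate (495 µg per sample) was treated in triplicate with fragment at 200 µM or vehicle for 3 h and then with Biotin-Ahx-Ub-VS at 0.5 µM final for 1 h. Labelled DUBs were NeutrAvidin-enriched, digested and run by diaPASEF LC-MS/MS.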

The target in assay [2] is UniProt P51784. The procedure, abridged:
as §1

Assay [3] deals with T1, UniProt Q5T2D3.
T1 sequence (whole entry): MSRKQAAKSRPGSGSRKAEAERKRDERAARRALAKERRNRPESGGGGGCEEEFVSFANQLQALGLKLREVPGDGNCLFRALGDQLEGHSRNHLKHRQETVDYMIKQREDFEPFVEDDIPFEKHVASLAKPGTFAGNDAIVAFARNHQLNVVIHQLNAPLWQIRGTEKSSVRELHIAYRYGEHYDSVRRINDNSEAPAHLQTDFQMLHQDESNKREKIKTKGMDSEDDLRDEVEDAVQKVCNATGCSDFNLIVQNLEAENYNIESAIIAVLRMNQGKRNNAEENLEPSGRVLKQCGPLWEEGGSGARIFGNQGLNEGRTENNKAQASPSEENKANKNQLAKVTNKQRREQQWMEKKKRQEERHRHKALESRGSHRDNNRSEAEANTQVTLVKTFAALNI
Summed up: as §1

In assay [4] the target is T2, UniProt Q8TE49.
T2 sequence (whole entry): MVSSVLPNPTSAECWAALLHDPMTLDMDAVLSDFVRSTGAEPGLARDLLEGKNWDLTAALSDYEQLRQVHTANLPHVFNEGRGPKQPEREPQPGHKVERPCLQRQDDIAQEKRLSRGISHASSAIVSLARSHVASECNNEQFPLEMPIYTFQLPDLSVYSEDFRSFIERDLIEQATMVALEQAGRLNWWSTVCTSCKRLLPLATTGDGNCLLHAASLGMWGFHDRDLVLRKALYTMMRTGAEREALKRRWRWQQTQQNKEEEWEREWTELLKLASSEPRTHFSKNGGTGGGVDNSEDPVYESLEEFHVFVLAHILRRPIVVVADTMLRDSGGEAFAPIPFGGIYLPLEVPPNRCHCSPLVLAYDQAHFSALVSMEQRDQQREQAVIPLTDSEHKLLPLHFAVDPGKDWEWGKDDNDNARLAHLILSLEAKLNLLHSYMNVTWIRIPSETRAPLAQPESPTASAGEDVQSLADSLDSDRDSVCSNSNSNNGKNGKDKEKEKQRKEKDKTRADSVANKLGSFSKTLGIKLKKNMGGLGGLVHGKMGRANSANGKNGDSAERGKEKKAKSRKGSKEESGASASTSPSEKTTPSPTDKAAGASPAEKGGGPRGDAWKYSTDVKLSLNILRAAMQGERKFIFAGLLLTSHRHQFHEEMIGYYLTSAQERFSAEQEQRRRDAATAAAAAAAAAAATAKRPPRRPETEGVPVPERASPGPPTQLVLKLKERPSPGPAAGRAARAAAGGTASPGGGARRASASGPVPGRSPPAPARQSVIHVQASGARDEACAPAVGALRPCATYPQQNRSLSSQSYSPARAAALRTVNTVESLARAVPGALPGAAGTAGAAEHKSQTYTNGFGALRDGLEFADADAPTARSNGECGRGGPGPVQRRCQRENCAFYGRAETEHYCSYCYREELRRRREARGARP
The procedure, abridged:
as §1

Assay [5] has as its target T3, UniProt Q9P2H5.
T3 sequence (whole entry): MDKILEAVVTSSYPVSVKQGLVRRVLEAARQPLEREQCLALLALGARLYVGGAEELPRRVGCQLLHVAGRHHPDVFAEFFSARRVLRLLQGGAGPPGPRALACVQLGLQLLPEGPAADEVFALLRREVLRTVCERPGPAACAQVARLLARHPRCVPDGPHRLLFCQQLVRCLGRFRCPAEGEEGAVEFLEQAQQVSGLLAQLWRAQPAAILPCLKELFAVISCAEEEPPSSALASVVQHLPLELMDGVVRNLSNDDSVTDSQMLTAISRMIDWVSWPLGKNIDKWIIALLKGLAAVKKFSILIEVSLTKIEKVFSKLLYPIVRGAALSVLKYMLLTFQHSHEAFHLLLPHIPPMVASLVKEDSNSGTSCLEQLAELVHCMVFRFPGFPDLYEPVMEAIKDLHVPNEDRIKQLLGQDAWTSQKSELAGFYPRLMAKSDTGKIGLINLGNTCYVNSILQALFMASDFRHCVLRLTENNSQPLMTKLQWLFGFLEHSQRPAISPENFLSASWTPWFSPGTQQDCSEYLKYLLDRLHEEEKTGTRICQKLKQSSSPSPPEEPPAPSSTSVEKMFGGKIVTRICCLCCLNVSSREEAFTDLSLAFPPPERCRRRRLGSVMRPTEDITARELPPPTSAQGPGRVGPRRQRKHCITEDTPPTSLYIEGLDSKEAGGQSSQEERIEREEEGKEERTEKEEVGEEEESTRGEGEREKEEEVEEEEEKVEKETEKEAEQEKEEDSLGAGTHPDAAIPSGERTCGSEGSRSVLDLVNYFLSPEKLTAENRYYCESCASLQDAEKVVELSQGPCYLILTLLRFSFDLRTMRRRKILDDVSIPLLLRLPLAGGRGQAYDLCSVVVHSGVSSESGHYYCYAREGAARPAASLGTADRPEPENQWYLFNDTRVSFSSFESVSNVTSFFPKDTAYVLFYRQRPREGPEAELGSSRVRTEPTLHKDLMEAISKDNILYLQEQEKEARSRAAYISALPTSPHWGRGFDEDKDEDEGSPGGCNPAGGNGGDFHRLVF
Summed up:
as §1

The target in assay [6] is T4, UniProt Q9UGI0.
T4 sequence (whole entry): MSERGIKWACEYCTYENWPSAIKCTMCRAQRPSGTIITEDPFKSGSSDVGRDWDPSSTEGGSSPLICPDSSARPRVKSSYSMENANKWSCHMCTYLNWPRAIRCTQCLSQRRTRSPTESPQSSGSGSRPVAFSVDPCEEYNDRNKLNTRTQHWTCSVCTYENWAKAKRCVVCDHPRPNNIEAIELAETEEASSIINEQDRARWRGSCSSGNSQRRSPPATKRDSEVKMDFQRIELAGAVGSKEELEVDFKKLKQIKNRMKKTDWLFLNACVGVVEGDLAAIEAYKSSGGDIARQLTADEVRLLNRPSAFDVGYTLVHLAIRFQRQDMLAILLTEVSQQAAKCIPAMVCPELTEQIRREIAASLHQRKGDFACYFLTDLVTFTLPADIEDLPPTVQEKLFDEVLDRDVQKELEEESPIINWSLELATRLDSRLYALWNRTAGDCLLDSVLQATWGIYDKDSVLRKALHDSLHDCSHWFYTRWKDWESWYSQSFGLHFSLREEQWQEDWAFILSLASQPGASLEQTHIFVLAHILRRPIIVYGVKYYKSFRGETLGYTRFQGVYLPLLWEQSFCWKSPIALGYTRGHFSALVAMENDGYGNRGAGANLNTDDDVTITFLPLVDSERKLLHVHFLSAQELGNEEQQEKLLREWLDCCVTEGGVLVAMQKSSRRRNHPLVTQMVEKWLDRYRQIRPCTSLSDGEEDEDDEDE
The procedure, abridged: as §1

The target in assay [7] is T5, YOD1 (UniProt Q5VVQ6).
T5 sequence (whole entry): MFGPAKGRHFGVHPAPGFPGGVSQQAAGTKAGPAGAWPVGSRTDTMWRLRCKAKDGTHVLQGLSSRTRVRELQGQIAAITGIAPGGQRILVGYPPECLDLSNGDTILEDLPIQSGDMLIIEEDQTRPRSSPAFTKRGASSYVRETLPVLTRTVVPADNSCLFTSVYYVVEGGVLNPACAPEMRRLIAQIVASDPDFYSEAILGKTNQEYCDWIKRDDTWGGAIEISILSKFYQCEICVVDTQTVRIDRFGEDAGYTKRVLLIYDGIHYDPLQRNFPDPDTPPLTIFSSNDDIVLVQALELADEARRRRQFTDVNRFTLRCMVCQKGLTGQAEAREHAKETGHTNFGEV
Summed up:
as §1

UniProt P51784, sequence (P51784 whole entry): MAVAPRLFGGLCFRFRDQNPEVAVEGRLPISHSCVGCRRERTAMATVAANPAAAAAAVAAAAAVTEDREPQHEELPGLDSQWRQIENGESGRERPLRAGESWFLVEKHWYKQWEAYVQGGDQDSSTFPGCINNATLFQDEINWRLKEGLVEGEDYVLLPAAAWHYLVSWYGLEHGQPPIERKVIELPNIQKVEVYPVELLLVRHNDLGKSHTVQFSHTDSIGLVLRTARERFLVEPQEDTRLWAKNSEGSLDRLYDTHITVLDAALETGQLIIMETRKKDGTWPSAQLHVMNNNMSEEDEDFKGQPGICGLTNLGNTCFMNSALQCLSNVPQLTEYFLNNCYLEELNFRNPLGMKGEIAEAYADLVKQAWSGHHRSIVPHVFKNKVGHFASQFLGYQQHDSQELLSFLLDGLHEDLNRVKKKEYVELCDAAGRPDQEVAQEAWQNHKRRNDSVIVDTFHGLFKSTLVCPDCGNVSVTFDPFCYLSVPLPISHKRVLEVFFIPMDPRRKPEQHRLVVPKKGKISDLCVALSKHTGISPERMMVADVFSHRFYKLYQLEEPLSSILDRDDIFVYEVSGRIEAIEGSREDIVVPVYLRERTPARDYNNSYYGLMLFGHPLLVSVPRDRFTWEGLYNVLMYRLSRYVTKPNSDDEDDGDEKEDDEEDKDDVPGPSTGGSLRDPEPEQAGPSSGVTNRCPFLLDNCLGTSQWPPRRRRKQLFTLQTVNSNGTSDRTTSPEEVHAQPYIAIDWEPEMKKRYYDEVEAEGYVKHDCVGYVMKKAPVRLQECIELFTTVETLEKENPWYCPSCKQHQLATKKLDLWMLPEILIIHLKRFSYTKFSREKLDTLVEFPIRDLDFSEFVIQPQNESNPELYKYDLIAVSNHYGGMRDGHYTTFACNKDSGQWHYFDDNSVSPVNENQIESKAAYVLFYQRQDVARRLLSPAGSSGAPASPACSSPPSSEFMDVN
UniProt O00507, sequence (O00507 whole entry, the tested form may be a part): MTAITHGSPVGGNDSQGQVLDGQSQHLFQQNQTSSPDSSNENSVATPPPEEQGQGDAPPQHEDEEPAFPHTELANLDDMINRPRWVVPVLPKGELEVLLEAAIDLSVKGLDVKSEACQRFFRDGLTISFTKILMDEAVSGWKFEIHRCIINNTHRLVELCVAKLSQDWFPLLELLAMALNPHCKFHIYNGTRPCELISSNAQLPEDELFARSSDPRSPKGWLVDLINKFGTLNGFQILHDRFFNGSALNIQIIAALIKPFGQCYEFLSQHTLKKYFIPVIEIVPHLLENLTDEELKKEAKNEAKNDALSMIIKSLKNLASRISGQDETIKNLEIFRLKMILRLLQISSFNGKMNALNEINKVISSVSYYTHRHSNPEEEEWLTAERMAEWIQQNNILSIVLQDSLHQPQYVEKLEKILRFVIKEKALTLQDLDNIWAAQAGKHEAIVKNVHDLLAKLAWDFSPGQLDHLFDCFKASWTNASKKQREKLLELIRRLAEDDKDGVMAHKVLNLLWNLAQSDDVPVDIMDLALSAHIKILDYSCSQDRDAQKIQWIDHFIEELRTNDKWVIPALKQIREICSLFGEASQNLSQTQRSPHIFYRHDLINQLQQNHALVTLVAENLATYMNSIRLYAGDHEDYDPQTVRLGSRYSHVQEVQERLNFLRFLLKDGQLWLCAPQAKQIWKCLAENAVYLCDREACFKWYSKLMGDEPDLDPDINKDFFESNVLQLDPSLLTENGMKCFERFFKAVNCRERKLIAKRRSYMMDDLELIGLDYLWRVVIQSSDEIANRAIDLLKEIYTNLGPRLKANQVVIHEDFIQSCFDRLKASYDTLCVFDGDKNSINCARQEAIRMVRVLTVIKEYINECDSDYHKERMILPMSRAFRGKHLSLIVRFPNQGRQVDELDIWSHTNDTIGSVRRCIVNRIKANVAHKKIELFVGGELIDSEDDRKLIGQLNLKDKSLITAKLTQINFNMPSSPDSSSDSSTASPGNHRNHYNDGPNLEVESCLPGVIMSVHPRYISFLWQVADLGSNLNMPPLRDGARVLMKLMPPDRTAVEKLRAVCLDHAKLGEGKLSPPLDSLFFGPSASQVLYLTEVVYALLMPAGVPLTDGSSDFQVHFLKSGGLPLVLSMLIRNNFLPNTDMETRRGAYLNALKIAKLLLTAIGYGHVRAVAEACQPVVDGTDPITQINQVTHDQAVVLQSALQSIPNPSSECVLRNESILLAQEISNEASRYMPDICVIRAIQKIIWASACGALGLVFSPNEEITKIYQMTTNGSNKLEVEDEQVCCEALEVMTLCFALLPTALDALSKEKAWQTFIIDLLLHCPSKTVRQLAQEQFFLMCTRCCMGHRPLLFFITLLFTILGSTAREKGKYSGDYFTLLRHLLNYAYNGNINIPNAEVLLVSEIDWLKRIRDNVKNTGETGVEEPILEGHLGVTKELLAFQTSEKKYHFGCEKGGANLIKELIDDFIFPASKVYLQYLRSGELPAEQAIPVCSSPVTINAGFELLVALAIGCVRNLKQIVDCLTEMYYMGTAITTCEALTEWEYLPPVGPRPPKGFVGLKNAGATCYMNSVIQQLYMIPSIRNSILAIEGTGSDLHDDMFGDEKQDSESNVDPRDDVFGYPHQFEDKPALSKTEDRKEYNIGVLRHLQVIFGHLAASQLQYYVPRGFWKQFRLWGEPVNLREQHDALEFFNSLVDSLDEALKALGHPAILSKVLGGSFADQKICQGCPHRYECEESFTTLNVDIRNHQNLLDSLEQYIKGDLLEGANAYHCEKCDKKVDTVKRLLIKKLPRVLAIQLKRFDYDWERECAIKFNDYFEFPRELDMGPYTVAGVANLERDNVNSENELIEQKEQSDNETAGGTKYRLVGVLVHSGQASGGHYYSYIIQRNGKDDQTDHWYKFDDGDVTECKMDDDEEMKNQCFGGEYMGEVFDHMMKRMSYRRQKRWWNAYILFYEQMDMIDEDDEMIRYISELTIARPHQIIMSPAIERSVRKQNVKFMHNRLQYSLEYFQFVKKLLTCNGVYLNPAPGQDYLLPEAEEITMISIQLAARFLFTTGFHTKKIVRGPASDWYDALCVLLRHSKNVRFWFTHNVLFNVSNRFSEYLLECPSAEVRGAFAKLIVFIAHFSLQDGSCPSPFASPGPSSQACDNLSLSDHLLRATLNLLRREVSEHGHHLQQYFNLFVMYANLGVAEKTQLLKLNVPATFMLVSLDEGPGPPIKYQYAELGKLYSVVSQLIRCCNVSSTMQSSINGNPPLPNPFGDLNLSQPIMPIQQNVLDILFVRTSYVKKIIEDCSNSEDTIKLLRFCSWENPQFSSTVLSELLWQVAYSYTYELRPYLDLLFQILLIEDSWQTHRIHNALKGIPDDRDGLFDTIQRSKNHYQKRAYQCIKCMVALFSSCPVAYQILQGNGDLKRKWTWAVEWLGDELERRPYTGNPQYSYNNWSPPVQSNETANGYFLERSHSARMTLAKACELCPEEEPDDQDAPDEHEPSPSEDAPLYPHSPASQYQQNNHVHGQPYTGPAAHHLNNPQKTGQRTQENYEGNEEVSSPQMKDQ

For `CC1Cc2ccccc2N1C(=O)CCl` (stereo not drawn), the “log2 ratio of Biotin-Ahx-Ub-VS probe labelling” value (from here on “log2 ratio”) is -0.438 in assay [1]; -0.254 in assay [2]; -0.151 in assay [3]; -0.28 in assay [4]; -0.127 in assay [5]; -0.604 in assay [6]. Also, the “log2 ratio” value in assay [7] is -0.114.
For `Cc1c(NC(=O)CCl)c(=O)n(-c2ccccc2)n1C`, the “log2 ratio” value is 0.221 in assay [1]; -0.106 in assay [2]; -0.105 in assay [3]; -0.377 in assay [4]; -0.286 in assay [5]; 0.0727 in assay [6]. For the same compound, the “log2 ratio” value in assay [7] is -0.128.
For the compound `Cc1nc(-c2cccc(NC(=O)CCl)c2)cs1`, the “log2 ratio” value in assay [1] is -0.692; in assay [2], -0.269; in assay [3] it was -0.317; in assay [4], -0.655; in assay [5], -0.193; in assay [6], -1.43 (active). Further, the “log2 ratio” value in assay [7] is -0.369.
`COc1cc(Cl)c(C)cc1NC(=O)CCl`: the “log2 ratio” value was -0.429 in assay [1]; -0.107 in assay [2]; -0.258 in assay [3]; -0.622 in assay [4]; -0.319 in assay [5]; -1.23 (active) in assay [6]. Also, the “log2 ratio” value in assay [7] was -0.11.
On to `CN(Cc1nc2ccccc2[nH]1)C(=O)CCl.Cl`, for which the “log2 ratio” value in assay [1] was -0.702; in assay [2], 0.00766; in assay [3], -0.19; in assay [4], -0.268; in assay [5], 0.121; in assay [6] it was -0.937. Besides, the “log2 ratio” value in assay [7] is 0.0427.
As for `CC(c1ccccc1)N(C)C(=O)CCl` (stereo not drawn), the “log2 ratio” value in assay [1] was -0.143; in assay [2], -0.169; in assay [3], -0.0617; in assay [4] it was -0.555; in assay [5] it was -0.0284; in assay [6] it was -0.295. The “log2 ratio” value in assay [7] is 0.101.
As to `O=C(CCl)N(Cc1ccsc1)C1CC1`, the “log2 ratio” value in assay [1] is -0.302; in assay [2] it was -0.0887; in assay [3] it was -0.0506; in assay [4] it was -0.101; in assay [5] it was 0.0505; in assay [6], -0.949. The “log2 ratio” value in assay [7] was -0.0601.
For `O=C(CCl)N1CCCC1c1ccsc1` (stereo not drawn), the “log2 ratio” value was -0.118 in assay [1]; -0.115 in assay [2]; -0.188 in assay [3]; -0.72 in assay [4]; -0.412 in assay [5]; -1.53 (active) in assay [6]. In addition, the “log2 ratio” value in assay [7] is 0.14.
As for `O=C(CCl)N1CCC(C(=O)N2CCCCCC2)CC1`, the “log2 ratio” value is 0.0804 in assay [1]; 0.0166 in assay [2]; -0.255 in assay [3]; -0.488 in assay [4]; -0.287 in assay [5]; -0.0376 in assay [6]. Moreover, the “log2 ratio” value in assay [7] is 0.016.
